Data published in PubChem BioAssay.
Several values for one entry are separate records, joined by “and”; a condition that tells them apart may be missing. Equal values may be shown once. For some of these results: Potency and affinity values are given separately. Activity calls are given as the source filed them. Unless noted, no rule for the calls is given here.

Columns and labels:
[1] = blockers of polyQ-driven CASP3 activation – cell-based (AID 1583); conditions: polyglutamine-induced caspase-3 activation, cell assay; stronger effect = higher value;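 tested at 10 µM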
[2] = yeast 75Q aggregation reduction – 75Q-TubU reporter (AID 1593); conditions: Yeast 75Q polyglutamine aggregation reporter
[3] = restoration of touch response, mutant HTT neurons – whole organism, C. elegans mechanosensory neurons, N-terminal huntingtin (AID 1599); conditions: C. elegans polyQ-huntingtin mechanosensory neurons, stronger effect = higher value
[4] = blockers of cytochrome c efflux from mitochondria – biochemical, purified mitochondria (AID 1603); conditions: stronger effect = lower value;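 also: mouse liver mitochondria challenged with calcium chloride; signal normalized to the plate average as 100%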
[5] = polyglutamine aggregate formation blockers (AID 1604); conditions: polyglutamine-induced protein aggregation inhibition assay; stronger effect = higher value; tested at 2.5 µM
[6] = glutamate transport activators, MN-1 cells, MN-1 cell line (AID 1612); conditions: MN-1 motor neuron cells, stronger effect = higher value;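 also: tested at 1 µM final; 0% = mean of DMSO vehicle wells on each plate; positive means more glutamate uptake than control and negative means less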
[7] = 75Q-TubH aggregate inhibition, S. cerevisiae, yeast (AID 1616); conditions: S. cerevisiae 75Q-TubH polyglutamine aggregation suppression; stronger effect = higher value
[8] = compounds altering circadian rhythm period length – cell-based, LOPAC library, luminescence reporter (AID 2774); conditions: circadian reporter cells, at 7 µM, actives lie on both sides;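 also: values are relative to mean of DMSO wells on each plate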
[9] = test system: Hepatitis C virus NS3 helicase; test: blockers of NS3h binding to ssDNA – biochemical, fluorescence polarization, LOPAC1280 library, primary screen (AID 687035; in the data active = inhibition above about 37%); conditions: Purified HCV NS3 helicase, Cy5-dT15 ssDNA binding fluorescence polarization; stronger effect = higher value; concentration not given here
[10] = compounds altering Cy5-DNA-NS3h complex signal – biochemical, LOPAC1280, artefact control for HCV NS3 helicase inhibitor project (AID 687037); conditions: Cy5-DNA-NS3h complex fluorescence interference counterscreen
[11] = signal quenchers or enhancers, Cy5 substrate/SSB – biochemical, NIH Clinical Collection, E. coli SSB, artefact control for HCV NS3 helicase inhibitor project (AID 743268); conditions: Cy5-oligo bound E. coli SSB, fluorescence interference
[12] = test system: Hepatitis C virus NS3 helicase; test: blockers of NS3h binding to DNA – biochemical, fluorescence polarization, NIH Clinical Collection, primary screen (AID 743270); conditions: NS3 helicase binding to Cy5-dT15 DNA, stronger effect = higher value, concentration not given here
[13] = target: Single-stranded DNA-binding protein (Escherichia coli (strain K12)) (UniProt P0AGE0); test: SSB-ssDNA binding inhibitors – biochemical, fluorescence polarization, NIH Clinical Collection, counter-screen for HCV NS3 helicase inhibitor project (AID 743271; in the data active = inhibition above about 28%); conditions: E. coli SSB-DNA binding, stronger effect = higher value, concentration not given here
[14] = compounds distorting NS3 helicase fluorescence signal – biochemical, NIH Clinical Collection, artefact control for HCV NS3 helicase inhibitor project (AID 743272); conditions: fluorescence interference counterscreen, HCV NS3 helicase assay; stronger effect = lower value;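 also: HCV NS3 helicase with a Cy5 labelled single stranded DNA probe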
[15] = blockers of cellular phospholipid synthesis – cell-based, LOPAC library, screen 4, primary screen (AID 1347384); conditions: animal cells, phospholipid biosynthesis inhibition screen; at 10 µM

O=C(CCCN1CCC(O)(c2ccc(Cl)cc2)CC1)c1ccc(F)cc1
inhibition [1]: -12.1%
score [2]: 1.43
rescue above control [3]: 27.6
cytochrome c release ratio [4]: 1.55
inhibition of aggregation [5]: 81.4%
glutamate uptake change [6]: 6.85%
aggregation suppression score [7]: 1.09
period change [8]: 0.015 h (inactive)
inhibition [9]: -3% (inactive)
fluorescence ratio (interference) [10]: 1 (inactive)
fluorescence ratio [11]: 0.91 (inactive)
inhibition [12]: -12.4% (inactive)
inhibition [13]: 1.18% (inactive)
fluorescence ratio [14]: 0.89 (inactive)
outcome [15]: inactive

CNCCCN1c2ccccc2CCc2ccccc21
inhibition [1]: -34.3%
score [2]: 1.37
rescue above control [3]: -15.4
cytochrome c release ratio [4]: 1.05
inhibition of aggregation [5]: 7.32%
glutamate uptake change [6]: 12.7%
aggregation suppression score [7]: 1.18
period change [8]: -0.04 h (inactive)
inhibition [9]: -1% (inactive)
fluorescence ratio (interference) [10]: 1 (inactive)
fluorescence ratio [11]: 0.96 (inactive)
inhibition [12]: -2.27% (inactive)
inhibition [13]: -2% (inactive)
fluorescence ratio [14]: 1.02 (inactive)
outcome [15]: inactive

N=c1nc(N2CCCCC2)cc(N)n1O
inhibition [1]: 20.6%
score [2]: 1.58
rescue above control [3]: 3.83
cytochrome c release ratio [4]: 1.17
inhibition of aggregation [5]: 22.5%
glutamate uptake change [6]: 7.03%
aggregation suppression score [7]: 1.83
period change [8]: -0.045 h (inactive)
inhibition [9]: -4% (inactive)
fluorescence ratio (interference) [10]: 1 (inactive)
fluorescence ratio [11]: 0.1 (active)
inhibition [12]: -9.55% (inactive)
inhibition [13]: -5.05% (inactive)
fluorescence ratio [14]: 1.03 (inactive)
outcome [15]: inactive

CC(C)(C)NCC(O)c1ccc(O)c(CO)c1 (configuration not stated)
inhibition [1]: -4.84%
score [2]: 1.14
rescue above control [3]: 0.08
cytochrome c release ratio [4]: 3.64
inhibition of aggregation [5]: 25%
glutamate uptake change [6]: -8.12%
aggregation suppression score [7]: 0.989
period change [8]: -0.055 hour (inactive) and -0.15 hour (inactive)
inhibition [9]: 0% (inactive)
fluorescence ratio (interference) [10]: 1 (inactive)
fluorescence ratio [11]: 0.96 (inactive)
inhibition [12]: -1.19% (inactive)
inhibition [13]: 2.98% (inactive)
fluorescence ratio [14]: 0.94 (inactive)
outcome [15]: inactive

CC12CCC(CC1)C(C)(C)O2
inhibition [1]: 20.8%
score [2]: 1.26
rescue above control [3]: 2.25
cytochrome c release ratio [4]: 0.96
inhibition of aggregation [5]: 71.8%
glutamate uptake change [6]: -6.04%
aggregation suppression score [7]: 1.21
